Hit rate of the full screen: of about 67,000 compounds, about 300 (0.45%) showed an effect of 50% or more. The entries come from a sample that favours strong results as a whole.
target: Polyketide synthase Pks13 (Mycobacterium tuberculosis (strain ATCC 25618 / H37Rv)) (UniProt I6X8D2); test: Mycobacterium tuberculosis Polyketide synthase 13 Thioesterase (PKS13); type: functional; design: scale not given: in the data most compounds retested in dose-response had high values; conditions: 30 µM
Sequence (I6X8D2 whole entry): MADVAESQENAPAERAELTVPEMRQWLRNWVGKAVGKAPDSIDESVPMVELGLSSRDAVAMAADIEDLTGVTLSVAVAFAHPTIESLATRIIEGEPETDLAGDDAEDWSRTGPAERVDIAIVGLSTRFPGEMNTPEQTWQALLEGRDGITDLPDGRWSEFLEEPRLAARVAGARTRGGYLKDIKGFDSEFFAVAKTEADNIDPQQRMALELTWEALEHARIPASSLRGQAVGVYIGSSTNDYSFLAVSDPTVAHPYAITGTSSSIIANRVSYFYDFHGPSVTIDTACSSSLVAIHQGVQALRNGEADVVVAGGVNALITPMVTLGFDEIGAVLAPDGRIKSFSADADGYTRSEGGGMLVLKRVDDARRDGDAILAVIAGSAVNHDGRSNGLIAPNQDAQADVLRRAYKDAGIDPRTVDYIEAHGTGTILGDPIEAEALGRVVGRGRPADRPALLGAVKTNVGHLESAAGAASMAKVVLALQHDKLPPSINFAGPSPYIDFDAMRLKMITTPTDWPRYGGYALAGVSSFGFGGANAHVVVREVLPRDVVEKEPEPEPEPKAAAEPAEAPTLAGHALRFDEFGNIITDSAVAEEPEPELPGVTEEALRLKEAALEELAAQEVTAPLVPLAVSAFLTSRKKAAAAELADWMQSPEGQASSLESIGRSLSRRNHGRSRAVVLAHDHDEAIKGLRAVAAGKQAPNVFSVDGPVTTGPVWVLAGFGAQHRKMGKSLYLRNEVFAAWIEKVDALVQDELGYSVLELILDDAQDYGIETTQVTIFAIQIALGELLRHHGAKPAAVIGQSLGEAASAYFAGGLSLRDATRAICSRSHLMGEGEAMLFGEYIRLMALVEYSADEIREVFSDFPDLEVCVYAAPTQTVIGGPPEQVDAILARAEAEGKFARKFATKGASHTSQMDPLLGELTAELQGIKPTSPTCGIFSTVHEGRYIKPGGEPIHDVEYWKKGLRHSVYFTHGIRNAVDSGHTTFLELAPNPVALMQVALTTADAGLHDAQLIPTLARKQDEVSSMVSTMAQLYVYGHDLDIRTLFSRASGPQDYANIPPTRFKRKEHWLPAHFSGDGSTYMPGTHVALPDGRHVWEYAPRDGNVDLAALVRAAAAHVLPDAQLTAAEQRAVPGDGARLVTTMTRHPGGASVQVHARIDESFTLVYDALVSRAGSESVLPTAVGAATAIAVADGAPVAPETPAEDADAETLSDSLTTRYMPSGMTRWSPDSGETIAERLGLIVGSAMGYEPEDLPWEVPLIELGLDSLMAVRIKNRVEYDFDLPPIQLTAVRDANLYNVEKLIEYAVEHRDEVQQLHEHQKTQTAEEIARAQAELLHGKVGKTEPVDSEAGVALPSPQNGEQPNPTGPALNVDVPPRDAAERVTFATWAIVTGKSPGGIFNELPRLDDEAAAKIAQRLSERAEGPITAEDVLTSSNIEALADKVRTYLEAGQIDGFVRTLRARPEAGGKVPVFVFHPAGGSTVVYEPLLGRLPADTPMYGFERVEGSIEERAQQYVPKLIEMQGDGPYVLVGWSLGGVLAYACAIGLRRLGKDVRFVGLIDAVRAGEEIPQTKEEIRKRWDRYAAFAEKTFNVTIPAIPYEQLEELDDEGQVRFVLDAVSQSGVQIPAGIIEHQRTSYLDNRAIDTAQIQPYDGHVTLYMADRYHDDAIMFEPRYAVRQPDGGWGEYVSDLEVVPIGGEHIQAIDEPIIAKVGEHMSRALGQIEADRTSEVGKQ

| SMILES | Percent Effect [%] |
| --- | --- |
| O=C([C@H]1CC[C@@H]2[C@@H](CCN2c2ncccn2)O1)N1CCCCO1 | 4.55 |
| CC(C)Nc1nc2c(cc1C(=O)NCC1CC1)CCN(CC1CC1)CC2 | 69.4 |
| COCC1CCN(C(=O)c2cc(-c3ccco3)nc3c(Cl)cccc23)C1 (configuration not stated) | 66.3 |
| CCCN1CCN(C(=O)c2cnccn2)[C@H]2CS(=O)(=O)C[C@H]21 | -4.16 |
| Cc1ccc(C(=O)N2CC[C@H]3[C@@H]2CCC(=O)N3c2cccnc2)o1 | -561 |
| O=C(C1CCOCC1)N1C[C@H](OCc2cccnc2)[C@H]2COC[C@H]21 | -10.6 |
| COCCCN1CCC(CNc2nccc(-c3cnn(C)c3)n2)C1 (configuration not stated) | -31.5 |
| Cc1nnc([C@@H]2CC[C@@H]3[C@@H](CCN3S(=O)(=O)c3cccnc3)O2)o1 | -18.5 |
| CCOc1c(Cl)cc(/C=C/c2ncc(C(=O)O)s2)cc1OC | 23.8 |
| O=S1(=O)C[C@@H]2[C@H](C1)N(Cc1ncc[nH]1)CCN2Cc1cccnc1 | -6.48 |
| Cc1ccc(N2C[C@H]3CCC[C@@]3(COc3cccnc3)C2)nn1 | -28.6 |
| N#Cc1cccc(N2CCC3(CCC(=O)N(CCCO)C3)CC2)n1 | -0.0305 |
| CCCn1c(N2CCCC2)nc2c(C)nn(C)c2c1=O | 67 |
| NC(=O)N1CCCN(CCc2nc(-c3cccc(Cl)c3)no2)CC1 | 55.5 |
| O=C(Nc1cccnc1)[C@@H]1C[C@H]2OCC[C@H]2N(Cc2nccs2)C1 | -10.3 |
| O=C1CCCC2=C1C(c1cc(Cl)ccc1F)Nc1nonc1N2 (configuration not stated) | -14.9 |
| CN(C)C(=O)CN1C[C@@H]2CC[C@H](C1)N(C(=O)Cc1ccccc1Cl)C2 | -15.3 |
| CC(C)OCc1ccc(CNc2cncc(-n3cccn3)n2)cc1 | 16.5 |
| COc1ccccc1N1CCC(CNCc2ccc(C#N)cc2)C1 (configuration not stated) | -12.2 |

| SMILES | Percent Effect [%] |
| --- | --- |
| Cc1ccnc(OC[C@@]23CCO[C@@H]2CCN(S(C)(=O)=O)C3)n1 | -29.2 |
| COCCN1CCc2cc(C(=O)NCC3CC3)c(NC(C)C)nc2CC1 | 68.2 |
| Cc1cccc(CN2CCN(C(=O)N(C)C)[C@@H]3CS(=O)(=O)C[C@@H]32)n1 | -6.96 |
| CNC(=O)[C@H]1C[C@@H]2CN(C(=O)c3cncc(C)c3)C[C@@H]2N1C | 19.6 |
| CCC(C)NC(=O)c1ccc(-c2ccco2)[nH]c1=O (configuration not stated) | 7.06 |
| O=C(OCC1CCCN(C(=O)c2ccccc2)C1)c1cscn1 (configuration not stated) | 10.2 |
| COCCN(C)CC(=O)N1C[C@H]2CC[C@@H]1CN(C(=O)c1ccncc1)C2 | -9.17 |
| CN1CCc2ccc(NCc3cscn3)cc2C1=O | -2.18 |
| CNC(=O)c1cc2c(nc1N(C)C)CCN(C)CC2 | -20.6 |
| CCc1[nH]c2c(CNc3nc(C)cc(NC)n3)cc(C)cc2c1C | 146 |
| O=C(c1ccccc1)N1C[C@@H]2CC[C@H](C1)N(Cc1cc(F)ccc1Cl)C2 | 3.66 |
| O=C(N1CCOCC1)[C@@]12CCO[C@@H]1CCN(CCN1CCCCC1)C2 | -23.6 |
| Cc1c(C(=O)N2CCC2)nnn1-c1ccc2ncccc2c1 | -7.58 |
| O=S(=O)(c1c(N2CCCCC2)ccc2nonc12)N1CCCCC1 | 51.7 |
| CC(=O)c1ccc(N2CCCC(CO)(Cc3ccccc3F)C2)nc1 (configuration not stated) | -9.09 |
| CN(C)C(=O)c1nnc2ccc(N3CCOCC3)cc2n1 | 11.7 |
| CCOC(=O)[C@]12CCCN(Cc3ccsc3)C[C@H]1CN(CCOC)C2 | -32.4 |
| O=C(NC[C@]12COC[C@H]1CN(Cc1ccncc1)C2)c1ccno1 | -9.3 |
| COC(=O)CNC(=O)c1nc(Cl)sc1C(C)C | -1.24 |

| SMILES | Percent Effect [%] |
| --- | --- |
| Cc1cccn2c(=O)cc(CSCC(=O)Nc3nnc(C(C)C)s3)nc12 | 98.2 |
| O=C(NCCc1ccccc1)N1C[C@H]2C[C@H](C(=O)N3CCCC3)[C@@H](C1)O2 | -28.3 |
| CCc1nnc(Nc2cccc(C3CCN(C(=O)CO)CC3)n2)s1 | 4.46 |
| O=C(CC[C@@H]1CCCN2CCCC[C@H]12)NCCc1nc(O)cc(O)n1 | -3.34 |
| COCCN1C(=O)[C@H]2CC[C@@H]1CN(c1ncccn1)C2 | 1.06 |
| CC(=O)NCCNC(=O)c1sc(-c2ccc(C)cc2C)nc1C | -6.1 |
| CCCNCc1cc2c(C)cc(C)cc2n2c(=O)n(C)nc12 | 33.4 |
| Cc1cc(C)cc(CN2C[C@@H]3OCCN(S(=O)(=O)N(C)C)[C@@H]3C2)c1 | -14.4 |
| c1cnc(NC[C@H]2OC[C@@H]3CCN(Cc4ccsc4)C[C@@H]32)nc1 | -14 |
| Cc1ccccc1CN1C[C@@H]2OCC(=O)N(CC(N)=O)[C@@H]2C1 | -35.3 |
| CCOCCCNC(=O)c1cn(C(C)(C)C)c2ncccc12 | 60.2 |
| CC(C)c1cc(CN2CCC(N)CC2)no1 | 11.6 |
| Cc1nc(-c2ccc(Cl)s2)sc1C(=O)NCCS(N)(=O)=O | 54 |
| COc1ccc(CNC[C@@]2(COc3cccnc3)C[C@@H](O)[C@@H](O)C2)cc1 | 0.869 |
| CCn1cc(-c2cc(-c3ccn(C)c3)nc(N)c2C#N)cc1C#N | 58.3 |
| CS(=O)(=O)N1CCCC1c1cccc(Cc2ccccc2F)n1 (configuration not stated) | 51.8 |
| O=C([C@@H]1COC[C@H]2CN(c3ccncn3)C[C@H]21)N1CCCCO1 | -30 |
| O=C(COCc1ccccc1Cl)N1CCN(c2cnccn2)CC1 | 25.8 |
| CC(=O)N1N=C(c2ccco2)OC1C(=O)N(CC(C)C)CC(C)C (configuration not stated) | -6.84 |

Reference: ChEMBL document CHEMBL3988442, “University of Dundee, Small-Polar-MMV Screening Library” (2021)
